# FBW7 act: activators of human E3 ligase FBW7; AlphaScreen FBW7–phospho-cyclin E peptide binding, activator screen; Q969H0; normalized activity (activation), % at 26.1 µM; 650,000 tested, 0.13% active; in the data active means normalized activity above about 1.9%;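 further: purified mutant Fbw7 with reduced substrate affinity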
# GPR151 activ: activators of human GPR151. Q8TDV0. PathHunter beta-arrestin GPR151 cells, luminescence. activation, % at 11.2 µM. 650,000 tested, 1% active. AID 1508602; in the data active means activation above about 4.9%;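 further: 0% = median of compound wells and 100% = cells with positive control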
# MITF inh: inhibitors of human MITF; O75030; AlphaScreen MITF homodimerization, bead proximity signal; inhibition, % at 2.6 µM; 650,000 tested, 0.91% active; AID 1259374; in the data active means inhibition above about 50%;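 further: 0% = vehicle wells with protein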
# TEAD-YAP block: TEAD-YAP interaction inhibition | HEK-TIYL cells, TEAD-Gal4/YAP UAS-luciferase luminescence | inhibition, % at 9.12 µM | 640,000 tested, 1.4% active | AID 1259422; in the data active means inhibition above about 32%;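 further: 0% = median of test compound wells and 100% = reference inhibitor wells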
# An asterisk follows results filed as active; ! = not active in a repeat. Hits are enriched below; roughly 3.5% of the tested compounds scored in any of these assays.
SMILES,FBW7 act,GPR151 activ,MITF inh,TEAD-YAP block
C=CCN(c1ccc(C(=O)OC)cc1)S(=O)(=O)c1ccccc1,0.0,-1.6,11.7,-5.1
O=C(O)c1cccc2c1NC(c1ccc([N+](=O)[O-])cc1)C1CC=CC21 (stereo not drawn),-0.2,0.5,65.0*,-4.3
COC(=O)C1=C(C)NC2=C(C(=O)CC(C)(C)C2)C1c1cccc(Cl)c1Cl (stereo not drawn),2.0*,1.2,0.4,2.5
Cc1ccc(S(=O)(=O)CC(=O)Nc2ccc(Br)cc2F)cc1,-0.2,0.2,4.7,13.1
COc1ccc2occ(C(=O)c3oc4ccc(Cl)cc4c3N)c2c1,0.0,-0.8,-10.1,57.0*
O=C(N[C@H]1C[C@H]2C(=O)N[C@@H](Cc3ccc(Cl)cc3)C(=O)N2C1)c1cccc(F)c1F,0.0,-2.3,-1.0,9.1
CCOc1ccc(-c2cc(C(=O)N/N=C(\C)c3ccc(OC)cc3)[nH]n2)cc1,0.0,0.4,6.9,44.3*
CC(=O)c1c(C)n(CCO)c2ccc(O)cc12,0.0,-1.1,10.8,6.3
COc1cc(NC(=O)c2cccc([N+](=O)[O-])c2C)ccc1NC(=O)c1ccco1,-0.1,0.8,7.5,-19.6
Cc1c(C#N)c(NC(=O)CCl)n(Cc2ccco2)c1C,0.1,-0.4,-14.4,32.1*
COc1cccc(C(C[N+](=O)[O-])c2c[nH]c3ccccc23)c1 (stereo not drawn),0.0,1.0,-12.3,54.0*
Oc1ccc(-c2cn3c(n2)SCC3)cc1O,-0.1,-0.6,65.5*,-16.9
O=C(Nc1ccc(N2CCOCC2)cc1)c1ccco1,0.1,-4.8,9.4,62.4*
Cc1cc2nc(-c3cccc(N)c3)oc2cc1C,-0.3,-10.1,13.4,34.9*
Cc1ccc(C)c(NC(=O)c2nccnc2C(=O)O)c1,-0.2,-1.7,13.3,-2.6
N#Cc1c(C(F)(F)F)cc(-c2cccs2)nc1SCC(=O)NCc1ccccc1,-0.3,-2.4,-6.4,-4.2
CCOC(=O)COc1ccc2c(C)c(-c3ccc(OC)c(OC)c3)c(=O)oc2c1,2.0*,0.8,-15.3,6.0
S=C(NCc1ccccc1)N/N=C/c1ccccn1,-0.5,-1.0,52.0*,89.4*
CCOc1ccc2nc(N3CCN(S(=O)(=O)c4ccccc4)CC3)sc2c1,0.1,-0.1,1.8,13.4
O=C(Nc1nc2ccccc2[nH]1)c1ccccc1F,0.1,-9.2,3.4,89.0*
O=C(Nc1ccccc1F)c1cc(F)ccc1[N+](=O)[O-],0.2,0.4,10.1,56.4*
O=C(COc1ccc(Br)cc1Cl)Nc1ccccc1,0.4,-0.9,14.1,54.2*
CCCCN(CCCC)C(=O)Cc1cccs1,-0.1,0.8,0.1,44.3*
Oc1c(C(Nc2ncccn2)c2ccco2)ccc2cccnc12 (stereo not drawn),-0.5,-0.2,8.2,-5.4
C=CCNC(=O)CC(=O)N/N=C/c1cc(OC)ccc1OC,0.1,0.8,8.6,9.6
SMILES,FBW7 act,GPR151 activ,MITF inh,TEAD-YAP block
CC1CCCN(C2=NC(=O)/C(=C\c3ccc(O)cc3)S2)C1 (stereo not drawn),0.0,-1.7,-4.0,61.0*
COc1cc2nc(COc3ccccc3)oc(=O)c2cc1OC,0.1,0.9,4.8,2.6
O=C(CSc1ncn[nH]1)c1ccc(O)cc1O,-0.1,-3.9,-8.6,-0.9
COCCOC(=O)C1=C(C)NC2=C(C(=O)CC(c3cccs3)C2)C1c1ccccc1F (stereo not drawn),0.3,-0.8,8.1,15.2
O=C(Nc1ccc2oc(-c3ccccc3Cl)nc2c1)c1cc([N+](=O)[O-])ccc1Cl,0.1,2.4,4.1,26.4
COc1cccc(NC(=O)c2ccc(C)cc2)c1,0.0,-9.6,5.8,61.6*
CCOC(=O)C1=C(C)NC2=C(C(=O)CC(c3cccs3)C2)C1c1cccs1 (stereo not drawn),-0.1,-0.7,-1.3,51.2*!
O=c1[nH]c(-c2ccccc2O)nc2sc3c(c12)CCCC3,0.7,-0.7,10.9,-4.6
Cc1cnc(Nc2ccc(N3CCOCC3)cc2)nc1NCCOc1ccccc1,0.0,2.8,14.2,47.9*
COc1ccccc1NC(=O)CSc1c[nH]c2ccccc12,-0.2,-0.7,-10.3,4.6
O=C(NCc1ccc2c(c1)OCO2)c1cc(-c2ccc(F)cc2)no1,-0.1,-0.2,-27.7,-8.1
O=C(COc1ccccc1-c1ccccc1)N/N=C/c1ccncc1,0.6,-1.5,14.9,51.7*
COc1ccc(Br)cc1/C=C1\C(=O)ON=C1C,0.1,-1.0,64.7*,-4.6
O=C(Nc1ccc(N2CCOCC2)cc1)c1ccnc(Nc2ccc(N3CCOCC3)cc2)c1,-0.1,-0.4,9.3,-4.5
CCCCN(C(=O)CCl)C1CCS(=O)(=O)C1 (stereo not drawn),0.0,1.7,5.7,72.7*
Cc1c(C(=O)OC(C)C)[nH]c2c1C(=O)CC(c1cccs1)C2 (stereo not drawn),0.1,0.9,-0.7,60.1*
Nc1nnc(CC(=O)N2CCCCC2)s1,2.1*,-1.4,11.9,4.6
CCc1ccc(Nc2nnc(SCC(=O)Nc3ccccc3C#N)s2)cc1,-0.1,1.3,2.8,-21.1
Cc1ccc(-c2nc(N)sc2-c2ccc([N+](=O)[O-])cc2)cc1,0.0,1.0,10.7,37.0*
CC(=O)Nc1ccc(Nc2nc(-c3c(C)nn(C)c3C)nc3c2ncn3-c2ccsc2)cc1,0.4,1.0,11.7,43.9*
CCNc1nc(NCC)n2c(SCC(=O)Nc3ccc(C)cc3C)nnc2n1,0.2,1.6,-3.7,11.7
Cc1nn2c(N)c(-c3ccccc3)cnc2c1-c1ccc(Cl)cc1,0.1,0.7,-3.7,32.9*
COc1ccc(OC)c(CN2CCC(O)CC2)c1,0.1,-0.5,36.6,-4.2
COC(=O)c1ccc2c(c1)sc1nc(-c3ccccc3)cn12,-0.4,-5.8,-1.0,65.3*
O=C(CN1CCCc2ccccc21)NNC(=O)Nc1ccc(Cl)cc1,0.0,-0.4,9.2,6.9
CCCC(=O)Nc1ccc2c(c1)C(=O)N(C)C2=O,0.1,0.4,-5.2,-10.1
CCN(CC)c1ccc2c(c1)OC(N)=C(C#N)C2c1cccc(F)c1 (stereo not drawn),0.5,-1.0,-13.0,68.3*
CC(C)(C)c1ccc2oc(-c3ccc(N)cc3)nc2c1,0.2,-0.1,3.6,68.7*
O=C(O)CSCC(=O)NNC(=O)COc1ccc(Cl)cc1,-0.1,-0.4,-9.6,-2.3

# Bioassay records as filed in PubChem BioAssay.
